Source: PubChem BioAssay (Tox21)
“And” between values parts separate entries of the source, which are not always exact repeats. Identical values can stand only once. Records with an inconclusive call do not appear. Some compounds were tested as several samples or in several runs, with calls that do not always agree. The source made the active and inactive calls. Unless noted, calls follow the shape of the full dose curve.

Key:
[1] = molecular target: Peroxisome proliferator-activated receptor delta (Homo sapiens) (UniProt Q03181); test: qHTS assay to identify small molecule agonists of the peroxisome proliferator-activated receptor delta (PPARd) signaling pathway (AID 743212)
How it was run: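 Quantitative high-throughput agonist screen in a HEK293H beta-lactamase reporter line under UAS control. Compounds in DMSO, at 37 C. Fluorescence read after 2 h with FRET substrate at room temperature.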

[2] = qHTS assay to identify small molecule antagonists of the peroxisome proliferator-activated receptor delta (PPARd) signaling pathway - cell viability counter screen (AID 743213; active = well fitted curve in the direction sought with a large enough effect in the repeat runs; an effect the other way counts as inactive or inconclusive; also: nearly all actives have a fitted effect of over 50% in size)
How it was run: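 Same-well viability: cells pre-incubated 5 h, dosed with compound plus 300 nM L165041, kept 17 h at 37 C, FRET substrate 2 h RT, then CellTiter-Glo 30 min RT and luminescence.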

[3] = molecular target: Peroxisome proliferator-activated receptor delta (Homo sapiens) (UniProt Q03181); test: qHTS assay to identify small molecule antagonists of the peroxisome proliferator-activated receptor delta (PPARd) signaling pathway (AID 743215; active = well fitted inhibition curve with a large enough effect in the signal ratio in the repeat runs, not every such curve was filed as active; the % refers to the signal ratio;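 also: cells stimulated with agonist L165041 at 300 nM final during compound exposure; series mostly up to about 62 µM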)
How it was run: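 Antagonist-mode beta-lactamase reporter screen: HEK293H cells with UAS-bla under PPARd control, stimulated by 300 nM L165041 (final) alongside test compound for 17 h at 37 C, then FRET fluorescence after 2 h substrate incubation.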

[4] = qHTS assay to identify small molecule agonists of the farnesoid-X-receptor (FXR) signaling pathway - cell viability counter screen (AID 743218; active = well fitted curve in the direction sought with a large enough effect in the repeat runs; an effect the other way counts as inactive or inconclusive; also: nearly all actives have a fitted effect of over 45% in size)
How it was run: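 In GeneBLAzer FXR-UAS-bla HEK 293T cells, compounds act for 16 h at 37 C. Cell viability is then scored in the reporter wells by CellTiter-Glo, 30 min at RT, luminescence.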

[5] = qHTS assay to identify small molecule antagonists of the farnesoid-X-receptor (FXR) signaling pathway - cell viability counter screen (AID 743221; active = well fitted cell-killing curve with a large enough effect in the repeat runs, not every such curve was filed as active; also: nearly all actives have a fitted effect of over 50% in size)
How it was run: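 CellTiter-Glo, 30 min RT, luminescence; same wells as the LiveBLAzer FRET read. Cells: FXR-UAS-bla HEK 293T. Treatment: compound with chenodeoxycholic acid 50 uM final, 16 h at 37 C.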

[6] = molecular target: Vitamin D3 receptor (Homo sapiens) (UniProt P11473); test: qHTS assay to identify small molecule agonists of the vitamin D receptor (VDR) signaling pathway (AID 743222)
How it was run: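 Agonist activity measured in VDR-bla reporter cells. Exposure 16 h, 37C, 5% CO2; detection by B/G FRET substrate, 2 h RT.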

[7] = molecular target: Vitamin D3 receptor (Homo sapiens) (UniProt P11473); test: qHTS assay to identify small molecule antagonists of the vitamin D receptor (VDR) signaling pathway (AID 743223; active = well fitted inhibition curve with a large enough effect in the signal ratio in the repeat runs, not every such curve was filed as active; the % refers to the signal ratio)
How it was run: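 After VDR-bla cells are plated and left 4 h at 37C, DMSO-dissolved compounds and 3 nM (final) calcitriol agonist are added. Incubation continues 16 h at 37C; FRET beta-lactamase substrate then develops 2 h at room temperature.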

[8] = qHTS assay to identify small molecule agonists of the vitamin D receptor (VDR) signaling pathway - cell viability counter screen (AID 743224; active = well fitted curve in the direction sought with a large enough effect in the repeat runs; an effect the other way counts as inactive or inconclusive; also: series mostly up to about 63 µM; nearly all actives have a fitted effect of over 50% in size)
How it was run: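 VDR-bla cell line, quantitative HTS format; 16 h compound incubation (37C, 5% CO2); ATP-based CellTiter-Glo luminescence measured in the reporter assay wells.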

[9] = qHTS assay to identify small molecule agonists of the endoplasmic reticulum stress response signaling pathway (AID 1159516; active = well fitted activation curve with a large enough effect in the signal ratio in the repeat runs, not every such curve was filed as active; the % refers to the signal ratio)
How it was run: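 ER stress element reporter (bla) in HeLa. 1,500 cells/well, overnight attachment; 5 hr compound; 2 hr RT substrate; dual-emission fluorescence.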

[10] = qHTS assay to identify small molecule agonists of the endoplasmic reticulum stress response signaling pathway - cell viability counter screen (AID 1159517);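 also: HeLa cells carrying an ER stress response element beta-lactamase reporter; series mostly up to about 61 µM; nearly all actives have a fitted effect of over 50% in size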
How it was run: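 Counter-screen wells were identical to the reporter wells. Cells were plated at 1,500 per well and dosed for 5 hr, then read for luminescence 30 min after CellTiter-Glo addition.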

[11] = qHTS assay to identify small molecule antagonists of the retinoid-related orphan receptor gamma (ROR-gamma) signaling pathway - cell viability counter screen (AID 1159520; active = well fitted curve in the direction sought with a large enough effect in the repeat runs; an effect the other way counts as inactive or inconclusive; also: nearly all actives have a fitted effect of over 50% in size)
How it was run: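 Tet-on ROR gamma CHO cells were given compounds for 2 hr, then doxycycline hyclate at 1 uM final, and incubated 16 hr at 37 C. Viability was measured as ATP content by CellTiter-Glo luminescence.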

[12] = molecular target: Nuclear receptor ROR-gamma (Homo sapiens) (UniProt P51449); test: qHTS assay to identify small molecule antagonists of the retinoid-related orphan receptor gamma (ROR-gamma) signaling pathway (AID 1159521; active = well fitted curve in the direction sought with a large enough effect in the repeat runs; an effect the other way counts as inactive or inconclusive; also: nearly all actives have a fitted effect of over 50% in size; also: potency is read from the fitted curve at half-maximal effect)
How it was run: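 Readout: ONE-Glo luciferase luminescence, 30 min at room temperature. System: Tet-on RORγ CHO, RORE-LUC. Sequence: compound 2 h, doxycycline 1 uM final, 16 h at 37 C.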

[13] = qHTS assay to identify small molecule agonists of the AP-1 signaling pathway - cell viability counter screen (AID 1159525); also: nearly all actives have a fitted effect of over 55% in size
How it was run: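 AP-1-bla ME-180 cells in Opti-MEM with 0.5% dialyzed FBS, compound exposure 5 h at 37 C in 15-point titration. Viability read in the same wells as ATP content by CellTiter-Glo luminescence, normalised to tetra-n-octylammonium bromide and DMSO controls.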

[14] = qHTS assay to identify small molecule agonists of the AP-1 signaling pathway (AID 1159526)
[15] = molecular target: Retinoic acid receptor RXR-alpha (Homo sapiens) (UniProt P19793); test: qHTS assay to identify small molecule agonists of the RXR signaling pathway (AID 1159527); also: nearly all actives have a fitted effect of over 35% in size; also: potency is read from the fitted curve at half-maximal effect
How it was run: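 Reporter activation is measured as beta-lactamase activity via FRET substrate cleavage (emission 460/530 nm) in HEK 293T cells expressing an RXR-alpha-driven bla construct, following 16 hr compound exposure at 37 C.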

[16] = molecular target: Bile acid receptor (Homo sapiens) (UniProt Q96RI1); test: qHTS assay to identify small molecule antagonists of the farnesoid-X-receptor (FXR) signaling pathway (AID 743217; active = well fitted inhibition curve with a large enough effect in the signal ratio in the repeat runs, not every such curve was filed as active; the % refers to the signal ratio)
How it was run: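 Beta-lactamase reporter under UAS control in HEK 293T cells; compound exposure 16 h at 37 °C in the presence of chenodeoxycholic acid (50 uM final); signal from B/G FRET substrate after 2 h at room temperature.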

[17] = molecular target: Bile acid receptor (Homo sapiens) (UniProt Q96RI1); test: qHTS assay to identify small molecule agonists of the farnesoid-X-receptor (FXR) signaling pathway (AID 743220; active = well fitted activation curve with a large enough effect in the signal ratio in the repeat runs, not every such curve was filed as active; the % refers to the signal ratio)
How it was run: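 Beta-lactamase reporter under UAS control in GeneBLAzer FXR HEK 293T cells (5000/well) measured with LiveBLAzer FRET substrate after 2 h at room temperature. Compound exposure lasted 16 h at 37C.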

[18] = qHTS assay to identify small molecule antagonists of the vitamin D receptor (VDR) signaling pathway - cell viability counter screen (AID 743225; active = well fitted curve in the direction sought with a large enough effect in the repeat runs; an effect the other way counts as inactive or inconclusive; also: nearly all actives have a fitted effect of over 50% in size)
How it was run: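 Cytotoxicity toward the VDR-bla HEK 293T line was scored by ATP-based CellTiter-Glo luminescence, read in the wells already used for the beta-lactamase readout after 16 h compound treatment under 3 nM 1-alpha,25-dihydroxyvitamin D3 stimulation.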

[19] = qHTS assay to identify small molecule agonists of the NFkB signaling pathway - cell viability counter screen (AID 1159515); also: series mostly up to about 61 µM; nearly all actives have a fitted effect of over 55% in size
How it was run: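 Viability in NFkB-bla ME-180 cells was measured by CellTiter-Glo luminescence, 30 min room temperature, in wells already treated 5 hr with compounds and read for reporter FRET.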

Measured: Potency

Chain of Bile acid receptor (Homo sapiens) (Q96RI1 whole entry, looked up): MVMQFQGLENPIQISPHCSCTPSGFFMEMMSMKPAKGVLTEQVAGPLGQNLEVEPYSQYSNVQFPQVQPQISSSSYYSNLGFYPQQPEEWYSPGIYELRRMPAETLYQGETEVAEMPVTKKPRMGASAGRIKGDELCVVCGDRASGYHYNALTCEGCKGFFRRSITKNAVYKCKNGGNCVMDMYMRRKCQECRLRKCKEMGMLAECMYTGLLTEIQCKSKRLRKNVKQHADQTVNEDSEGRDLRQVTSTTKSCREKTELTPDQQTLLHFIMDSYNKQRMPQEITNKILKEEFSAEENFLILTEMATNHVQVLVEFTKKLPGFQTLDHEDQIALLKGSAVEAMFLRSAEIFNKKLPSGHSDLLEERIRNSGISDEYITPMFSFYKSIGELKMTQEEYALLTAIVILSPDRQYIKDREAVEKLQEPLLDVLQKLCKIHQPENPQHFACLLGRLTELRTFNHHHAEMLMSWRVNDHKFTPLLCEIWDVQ
Chain of Retinoic acid receptor RXR-alpha (Homo sapiens) (P19793 whole entry, looked up): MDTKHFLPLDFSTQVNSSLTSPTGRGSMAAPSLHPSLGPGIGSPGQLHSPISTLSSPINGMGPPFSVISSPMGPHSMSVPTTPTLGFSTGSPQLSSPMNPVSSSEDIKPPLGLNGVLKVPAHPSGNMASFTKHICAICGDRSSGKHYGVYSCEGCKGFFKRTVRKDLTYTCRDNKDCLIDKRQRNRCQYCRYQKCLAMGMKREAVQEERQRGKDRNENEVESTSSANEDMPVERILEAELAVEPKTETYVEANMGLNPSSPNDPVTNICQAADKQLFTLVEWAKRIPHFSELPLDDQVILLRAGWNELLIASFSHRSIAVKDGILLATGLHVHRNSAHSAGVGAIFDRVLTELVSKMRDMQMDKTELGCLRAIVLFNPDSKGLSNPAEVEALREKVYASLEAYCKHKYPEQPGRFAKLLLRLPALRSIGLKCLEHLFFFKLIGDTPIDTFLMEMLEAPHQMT
Chain of Peroxisome proliferator-activated receptor delta (Homo sapiens) (Q03181 whole entry, looked up): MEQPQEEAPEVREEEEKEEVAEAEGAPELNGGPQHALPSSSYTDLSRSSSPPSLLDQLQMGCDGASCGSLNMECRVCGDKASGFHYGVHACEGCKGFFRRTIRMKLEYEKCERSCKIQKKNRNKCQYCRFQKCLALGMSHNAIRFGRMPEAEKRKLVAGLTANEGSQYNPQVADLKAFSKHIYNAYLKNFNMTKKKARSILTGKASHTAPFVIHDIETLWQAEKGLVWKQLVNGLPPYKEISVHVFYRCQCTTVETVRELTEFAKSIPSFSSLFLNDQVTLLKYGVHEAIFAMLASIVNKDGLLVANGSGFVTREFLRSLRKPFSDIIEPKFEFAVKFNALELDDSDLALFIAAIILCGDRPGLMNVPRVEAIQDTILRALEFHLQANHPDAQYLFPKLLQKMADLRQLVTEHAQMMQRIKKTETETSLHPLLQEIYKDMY
Chain of Vitamin D3 receptor (Homo sapiens) (P11473 whole entry, looked up): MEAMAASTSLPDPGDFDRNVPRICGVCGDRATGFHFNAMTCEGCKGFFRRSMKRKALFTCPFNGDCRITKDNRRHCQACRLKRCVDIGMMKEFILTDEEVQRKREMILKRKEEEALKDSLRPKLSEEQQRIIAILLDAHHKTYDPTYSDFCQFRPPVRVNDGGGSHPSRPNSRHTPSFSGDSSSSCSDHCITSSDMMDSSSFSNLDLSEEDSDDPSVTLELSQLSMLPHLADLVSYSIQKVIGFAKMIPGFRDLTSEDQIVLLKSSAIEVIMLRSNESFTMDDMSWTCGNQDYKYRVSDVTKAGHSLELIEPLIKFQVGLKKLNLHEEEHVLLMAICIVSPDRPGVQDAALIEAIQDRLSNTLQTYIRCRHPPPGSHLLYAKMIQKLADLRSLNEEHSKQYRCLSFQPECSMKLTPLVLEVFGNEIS

CCNc1cccc(C)c1
not listed: [16] | [17] | [18] | [19]
inactive: all other assays above

CC(=O)OC1CC(C)OC(C)O1 (stereo not drawn)
not listed: [6] | [7] | [9]
inactive: all other assays above

CCOCC(=O)O
not listed: [16] | [17]
inactive: all other assays above

CN(C)c1ccc(O)c2c1C[C@H]1C[C@H]3[C@H](N(C)C)C(=O)C(C(N)=O)=C(O)[C@@]3(O)C(=O)C1=C2O
active: [12] 21.7 µM and 26.6 µM
not listed: [9] | [11] | [16] | [17] | [19]
inactive: all other assays above

CCO[Si](CCCN)(OCC)OCC
19.5 µM (active) and inactive: [15]
not listed: [9] | [11]
inactive: all other assays above

O=c1[nH]cnc2[nH]ncc12
not listed: [7] | [9] | [11] | [16] | [17]
inactive: all other assays above

CC(C)CC(C)O (stereo not drawn)
not listed: [11]
inactive: all other assays above

O=C(O)c1ccc(C(=O)O)c(C(=O)O)c1
not listed: [6] | [7] | [9] | [16] | [17] | [19]
inactive: all other assays above

CCCCCCCCCCCCCCCC(=O)OC(C)C
not listed: [16] | [17]
inactive: all other assays above

COc1ccccc1OCC(O)CO (stereo not drawn)
not listed: [16] | [17]
inactive: all other assays above
